The text below walks through data of the emibetuzumab library of Makowski et al. (2022).

Some of the results follow. No count for the full screen is at hand.

The chains are these.
B1: VH:VL chains; a variant is named by its letters at X, in order (parent)
chain 1: QVQLVQSGAEVKKPGASVKVSCKASGYTFTDYXMHWVRQAPGQGLEWMGXVNPNXXXTTYNQKFEGRVTMTTDTSTSTAYMELRSLRSDDTAVYYCARXNXLDXWGQGTTVTVSS
chain 2: DIQMTQSPSSLSASVGDRVTITCSVSSSVSSIYLHWYQQKPGKAPKLLIYSTSNLASGVPSRFSGSGSGTDFTLTISSLQPEDFATYYCQVYSGYPLTFGGGTKVEIK

Variants of B1 are the subject of the experiment. Put plainly: yeast display scFab, FACS + sequencing. The following applies: with MET. The procedure, abridged: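 Round-3 sorted and input populations from a heavy-chain CDR mutant scFab yeast library were deep sequenced in two replicates. Sorting used FACS on cells labelled for 3 h at room temperature with 1 nM HGFR-Fc and anti-Myc in PBSB with 1% milk, keeping the top 50% antigen-positive cells. Any sequence seen in both antigen-positive samples was called a binder, while one seen only in the input was called a non-binder.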
With DAKEGDAD, the antigen binding call is given as “no binding”.
Then DTGEADAS, with “no binding”; and VRGKGAWD, with “binds”; and VRGKGAVD, with “binds”.
As to VKGKGAWD, the antigen binding call is on record as “binds”.
VKGEAAWD: the antigen binding call was “no binding”.
Then VRGKGAAD, with “binds”; and VAGKGVLD, with “no binding”.
As to VEGKGAGD, the antigen binding call is listed as “no binding”.
Regarding VAGKGAGD, the antigen binding call was “no binding”.
In the case of YEKETVVA, the antigen binding call is “no binding”.
On to YKGKSAWD, for which the antigen binding call is given as “no binding”.
Then YKGKGAWD, with “binds”; and YRARSAGV, with “binds”; and DRAGDAGV, with “no binding”.
As for SEARSAGV, the antigen binding call was “no binding”.
As for YRARSASV, the antigen binding call is “binds”.
Regarding SEARSSGV, the antigen binding call was “no binding”.
In the case of YRARSSGV, the antigen binding call is on record as “binds”.
Consider STEGDAGA, for which the antigen binding call was “no binding”.
Then DATRGAGY, with “no binding”; and VRKGSSGD, with “binds”.
As for YRKGSSGD, the antigen binding call is “binds”.
Then YRKGDSGD, with “binds”; and ARKGSSGD, with “no binding”.
Then YRKGDSLD, with “binds”.
VEKGGSGD: the antigen binding call was “no binding”.
Take VTGTGAAV: the antigen binding call is “no binding”.
Then YRKGDAGD, with “binds”; and FRGRGYAV, with “binds”; and FAAGSYAV, with “no binding”.
Take FRGRGYVV: the antigen binding call is on record as “binds”.
Then FRGRGYVA, with “binds”; and FRGRGYWV, with “binds”.
Turning to VTGEDAVV, the antigen binding call is “no binding”.
Then SEEGTAGA, with “no binding”; and FRGRGDWV, with “binds”.
For YGGTSYSV, the antigen binding call is “no binding”.
Then YRGRGYWA, with “binds”.
YRGRGYWV: the antigen binding call was “binds”.
As for VRATGYWA, the antigen binding call is “no binding”.
With DRGRGDWV, the antigen binding call is reported as “no binding”.
As to FAGGGDWV, the antigen binding call is “no binding”.
Consider SRGRGYSV, for which the antigen binding call is recorded as “no binding”.
On to YRGRGYSV, for which the antigen binding call is “binds”.
For AKERGDGV the value was “no binding”.
With VETEGDAV, the antigen binding call was “no binding”.
Consider FRGRGAWV, for which the antigen binding call is recorded as “binds”.
With FKGRGAWV, the antigen binding call is “binds”.
Consider FKGRGVWV, for which the antigen binding call is listed as “no binding”.
For YRGRGVWV, the antigen binding call is given as “binds”.
As for ARGRGAWV, the antigen binding call is recorded as “no binding”.
Then YGGRGDWV, with “no binding”; and VTGGGDGA, with “no binding”.
For YRGRGSAF, the antigen binding call is reported as “binds”.
With VEGGGDAA, the antigen binding call is listed as “no binding”.
For VRGGGSAA the value was “binds”; for VEGGGSSA, “no binding”; for YRGGGSAA, “binds”.
Turning to YEGGADVA, the antigen binding call is recorded as “no binding”.
As for DAGGAAAA, the antigen binding call is “no binding”.
For the variant DAGGAAVA, the antigen binding call was “no binding”.
YRGGAAAA: the antigen binding call is reported as “binds”.
As for YRGGASAA, the antigen binding call is recorded as “binds”.
DTKAASSA: the antigen binding call is reported as “no binding”.
Then SEGGSAAY, with “no binding”; and DEGGTDGV, with “no binding”.
Consider VRGRSSAA, for which the antigen binding call was “binds”.
Consider VREGSSAA, for which the antigen binding call is “no binding”.
YRGGTAAA: the antigen binding call is reported as “binds”.
For DEGGTAAA, the antigen binding call is on record as “no binding”.
For the variant YRGRTAAA, the antigen binding call is recorded as “binds”.
For YEERTAAA the value was “no binding”.
As for YRTRDVGF, the antigen binding call was “no binding”.
For YRGRGYVS the value was “binds”; for YRAGGVGF, “binds”; for YRAGGYGF, “binds”.
Turning to YRGRGYGS, the antigen binding call is “binds”.
On to DKTGDDVF, for which the antigen binding call is “no binding”.
For SEKKDYSA the value was “no binding”; for DGGGGYWF, “no binding”; for YRGGGDGF, “binds”.
Regarding YRGGGYGF, the antigen binding call is “no binding”.
Take YRGRGYGF: the antigen binding call was “binds”.
Consider YEGGGYSF, for which the antigen binding call is “no binding”.
Consider DRGGGDGV, for which the antigen binding call is “no binding”.
With YTGGDDGF, the antigen binding call is given as “no binding”.
For the variant YRGRGYGA, the antigen binding call was “binds”.
Then SETGADVA, with “no binding”.
As to FTGRGAGV, the antigen binding call is on record as “no binding”.
For DTGRGSGV the value was “no binding”.
Take VTGTGSLD: the antigen binding call was “no binding”.
Take YTGRGSLD: the antigen binding call is reported as “binds”.
As for YTGTSSLD, the antigen binding call is given as “no binding”.
As to YTGRGSGV, the antigen binding call is “binds”.
Then YRARSASA, with “binds”; and YRARGASA, with “binds”; and YRAGGASA, with “binds”.
As for YRAGGDSA, the antigen binding call is “binds”.
Consider DRAGDDSA, for which the antigen binding call is listed as “no binding”.
VEGTGVGD: the antigen binding call was “no binding”.
As for DAGKGAVY, the antigen binding call is “no binding”.
Take STTGGDGV: the antigen binding call is reported as “no binding”.
Regarding FAKTDAGF chain 1 G108D, the antigen binding call is reported as “no binding”.
As for SGRGNAGD, the antigen binding call is listed as “no binding”.
Take FTAGGAAD: the antigen binding call was “no binding”.
For FRGEGAAD, the antigen binding call is “binds”.
In the case of FKGEGAAD, the antigen binding call is reported as “no binding”.
Then YRTKGAAD, with “binds”; and YRAKGAAD, with “binds”; and YATKGFGD, with “no binding”.
With FRTKGAAD, the antigen binding call is given as “binds”.
In the case of ATGGGYVA, the antigen binding call is on record as “no binding”.
YKRAAYGD: the antigen binding call is “no binding”.
With YKRGAAGD, the antigen binding call is listed as “binds”.
As for YTRGAASD, the antigen binding call is on record as “no binding”.
Take YRRGAAGD: the antigen binding call is recorded as “binds”.
On to YKRGSAGD, for which the antigen binding call is given as “binds”.
Then FEKGSDVA, with “no binding”.
Then VETEGDVY, with “no binding”; and FTGEDDVY, with “no binding”; and YKGKGYVD, with “no binding”.
Take YKGGGAGS: the antigen binding call is given as “binds”.
As for DEGGGAGS, the antigen binding call was “no binding”.
With YKGRSSSS, the antigen binding call is given as “binds”.
Then VEGGTAGS, with “no binding”.
Then YKGKGAGS, with “binds”; and YKGKGSVS, with “binds”; and DKEGGSSS, with “no binding”.
For DAGGGSSS the value was “no binding”; for YEKEDYLA chain 1 G108D, “no binding”; for FAKEGDGD, “no binding”.
As for YKRGGAGS, the antigen binding call was “binds”.
As to YKGKGSSS, the antigen binding call is “binds”.
Consider YTGTGSGA, for which the antigen binding call is “no binding”.
Then YKGKGSGS, with “binds”; and YKGKGSGA, with “binds”.
For the variant YARGGAGA, the antigen binding call is “no binding”.
With VKAGGDGS, the antigen binding call is reported as “no binding”.
